{"source": "PubChem BioAssay AID2284181", "about": "(EPA ToxCast)", "note": "Inconclusive results are not listed. Calls of active or inactive are those of the source. The calls were made as follows: active = hit-call score of the fitted dose curve at least 0.9, where 1 is the maximum; inconclusive = response in the unintended direction; inactive = score below 0.9."}
{"target": "human Serotonin Receptor 5-HT1A, HTR1A (gene 3350) (UniProt P08908)", "sequence (P08908 whole entry, looked up)": "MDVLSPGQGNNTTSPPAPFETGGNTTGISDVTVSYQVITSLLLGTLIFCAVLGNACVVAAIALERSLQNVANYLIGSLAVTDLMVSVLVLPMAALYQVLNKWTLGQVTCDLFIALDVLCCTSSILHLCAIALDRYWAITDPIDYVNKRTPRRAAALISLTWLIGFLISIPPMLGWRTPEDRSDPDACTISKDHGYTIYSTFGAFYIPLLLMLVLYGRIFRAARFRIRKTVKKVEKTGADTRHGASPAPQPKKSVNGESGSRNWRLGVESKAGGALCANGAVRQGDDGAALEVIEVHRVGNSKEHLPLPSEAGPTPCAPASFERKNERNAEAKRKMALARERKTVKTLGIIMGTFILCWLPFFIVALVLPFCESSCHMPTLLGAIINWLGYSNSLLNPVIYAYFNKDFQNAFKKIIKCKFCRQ", "experiment": "ERF_FR_GPCR_hHTR1A: Eurofins (ERF) G Protein-Coupled Receptor (GPCR) Radioligand Binding LeadHunter Assay for human Serotonin Receptor 5-HT1A Agonism, conducted at France lab site", "description": "ERF_FR_GPCR_hHTR1A is a biochemical, single-readout assay that uses extracted gene-proteins in a cell-free assay. Measurements were taken 1 hour after chemical dosing in a 96-well plate. See 5-HT1A Human Serotonin GPCR Binding (Agonist Radioligand) Assay, Cerep.ERF_FR_GPCR_hHTR1A is an assay component calculated from the ERF_FR_GPCR_hHTR1A assay. It is designed to measure radioligand binding using a type of binding reporter as detected by scintillation counting with radiometry technology.Data from the assay component ERF_FR_GPCR_hHTR1A was analyzed at the assay endpoint, ERF_FR_GPCR_hHTR1A, in the positive analysis fitting direction relative to DMSO as the negative control and baseline of activity. Using a type of binding reporter, gain-of-signal activity can be used to understand changes in binding as they relate to gene HTR1A. To generalize the intended target to other relatable targets, this assay endpoint is annotated to the gpcr intended target family, where the subfamily is serotonin.\nHuman cells are incubated for 60 minutes at room temprature with [3H]8-OH-DPAT ligand (0.5 nM) and 8-OH-DPAT as control inhibitor. Test Sample Requirements: Minimum for 1) Screen: 60 ul of 10 mM stock -OR- 1 mg (pre-weighed) for 10 uM final testing. 2) Dose Response: 90 ul of 10 mM stock -OR- 1 mg (pre-weighed) for a top concentration at 10 uM."}
{"smiles": "COc1cc(/C=C/C(=O)CC(=O)/C=C/c2ccc(O)c(OC)c2)ccc1O", "AC50": "2.01 µM (active)"}
{"smiles": "CCCCC[C@H](O)CC(=O)CCc1ccc(O)c(OC)c1", "outcome": "inactive"}
{"smiles": "O=C(/C=C/c1ccc(O)cc1)CC(=O)/C=C/c1ccc(O)cc1", "outcome": "inactive"}
